# A selection: hits, their analogues and other compounds. The true share with any hit is near 11%.
# Pf growth 48h = P. falciparum growth inhibition at 48 hours (one generation); Potency, µM (titrated, usually from 28.7 µM), for the others: at the top dose activity change, negative = inhibition, most hits filed as inhibitors; 5.9% of 310,000 active; P. falciparum luciferase growth in erythrocytes, 48 h
#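 In quantitative HTS format, infected erythrocytes bearing luciferase-reporter parasites were treated for a single generation at 37 C. Luminescence after adding detection reagent served as the growth measure.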
# AMA1 RON2 block = AMA1-RON2 (P. falciparum) interaction inhibition; AlphaScreen AMA1-biotinylated RON2 peptide binding; Potency, µM (highest dose often 58.2 µM), inactives show at the highest dose activity change, negative = inhibition, hits mostly inhibitors; 0.2% of 360,000 active; AID 720542;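 also: 0% = vehicle wells and -100% = peptide control; nearly all actives have a fitted effect of over 45% in size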
#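 AMA1 (3D7) with his tag at 25 nM final met compounds first, then biotinylated RON2 peptide at 25 nM; detection used donor plus acceptor beads, 10 µg/mL apiece, read by AlphaScreen after 30 min at room temperature.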
# HCV inh = HCV inhibition; Potency, µM (series often up to 41.8 µM), for inactives: at the top dose activity change, negative = inhibition, most hits filed as inhibitors; Huh7.5.1 HCVcc-Cre infection, luciferase reporter, 44 h; 3.4% of 340,000 active
#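 Cells seeded at 1,000/well and cultured 4 h, then compounds added followed by HCVcc-Cre virus (~0.5 moi). After 44 h further culture, luciferase substrate was added, plates held 15 min at room temperature, and luminescence read for 15 sec.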
# Pf growth 96h = P. falciparum growth inhibition at 96 hour, primary screen for plastid delayed-death inhibitors; Potency, µM (doses to about 28.7 µM), for inactives: top-dose activity change, negative = inhibition, hits mostly inhibitors; P. falciparum luciferase reporter growth, 96 h; 6.9% of 320,000 active
#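 Readout is luminescence from an integrated firefly luciferase in P. falciparum. Red cells, 2% hematocrit and 0.05% parasitemia final, were cultured with compound through two parasite generations (96 hours) at 37 C, 5% CO2.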
# An asterisk follows results filed as active; ? = inconclusive; nt = no result shown; [ ] = another dose, or the depositor's remark. Calls follow the shape of the dose curve; as a rule, active = well fitted curve in the direction sought with a large enough effect; inconclusive = small, poorly fitted or top-dose-only effect, or another doubt; inactive = no such curve, though single readings can be large; an effect the other way counts as inactive or inconclusive. Unless noted, % is scaled to controls: 0 for no effect and ±100 for the full control effect; potency is read from the fitted curve at half-maximal effect.
SMILES,Pf growth 48h,AMA1 RON2 block,HCV inh,Pf growth 96h
NS(=O)(=O)c1ccc(N2N=C(c3ccccc3)CC2c2ccccc2Cl)cc1 (stereo not drawn),nt,57%,32µM*,nt
COc1ccc(N(C)S(=O)(=O)c2cccc(C(=O)Nc3nc4ccccc4[nH]3)c2)cc1,?,144%,?,?
COc1ccc(C(=O)Nc2ccc(NC(=O)c3ccccc3OC)nc2)cc1,-2%,10%,?,28%
CCOc1ccccc1CN1CCC(Oc2ccc(C(=O)NCc3ccccn3)cc2)CC1,10µM*,52%,-26%,?
Cc1ccc(NC(=O)COC(=O)c2ccc(CN3CCCC3=O)cc2)c(Cl)c1,-15%,10%,7%,-4%
CCOC(=O)c1ccc2c(c1)nc(-c1ccccn1)n2CC,39%,27%,?,140%
Cc1ccc2c(Cl)c(C(=O)NCCc3ccccc3)sc2c1,178%,17%,-3%,?
COc1cccc(CNC(=O)CCl)c1,?,1%,31%,10µM*
COc1ccc2c(c1)oc(=O)c1c3ccccc3[nH]c21,?,-5%,3.5µM*,?
C/C(=N\N(Cc1ccccc1)c1ccccc1)c1cccnc1,8.3µM*,-20%,-4%,13µM*
COc1ccc(S(=O)(=O)N2CCOCC2)cc1NC(=O)c1ccc(=O)[nH]c1,?,6%,13%,10%
CN1CCC(N(C)S(=O)(=O)c2ccc(NC(=O)COc3ccc(Cl)cc3)cc2)CC1,8.3µM*,-5%,13µM*,4.1µM*
CCn1nc(C(=O)OCC(=O)c2c[nH]c3ccccc23)c2ccccc2c1=O,4.7µM*,4%,-8%,7.4µM*
COc1cccc(C(=O)Nn2cnnc2)c1OC,8%,0%,19%,2.1µM*
CCOC(=O)CC1(CC(=O)OCC)NC(=O)c2c(C)sc(C(=O)OCC)c2N1,-5%,-13%,-17%,3.7µM*
COc1ccccc1OCC(=O)Nc1ccc(S(=O)(=O)N(C)c2ccccc2)cc1,?,-2%,11µM*,?
NC(=O)Oc1ccc(Cc2ccccc2)cc1,-2%,nt,nt,-18%
COc1ccc(C2=CC(=O)CCC2)cc1,nt,-2%,9%,nt
Cc1cc(C)n(-c2nc3c(c(=O)[nH]c(=O)n3C)n2Cc2ccccc2)n1,17%,-3%,2µM*,0%
COc1ccc(C(=O)Nc2cccc(S(=O)(=O)NCc3ccco3)c2)cc1,nt,-17%,?,nt
COc1ccc(CN2CCC(n3nccc3NC(=O)CCOc3ccccc3)CC2)cc1C,54%,14%,?,?
COCc1cc(=O)[nH]c(N2CCN(Cc3ccc4c(c3)OCO4)CC2)n1,nt,-3%,9%,18%
COc1ccc(NC(=O)NNC(=O)COc2ccc3ccccc3c2)cc1,17%,64%,15%,-31%
CCOC(=O)CC(=O)Nc1cc(Cl)ccc1O,15%,7%,23%,12µM*
CCOc1nc(-c2ccccc2)ccc1-c1noc(COC)n1,?,22%,10µM*,?
SMILES,Pf growth 48h,AMA1 RON2 block,HCV inh,Pf growth 96h
COC(=O)Cc1ccc(NC(=O)c2ccc(Br)o2)cc1,99%,-4%,?,0%
CC(=O)Nc1cc(-c2ccccc2N(C)C)cn2c(-c3cccc(C(F)(F)F)c3)cnc12,nt,-19%,nt,nt
COc1ccc(C2C3=C(N=C4SCC(=O)N42)c2ccccc2CC3)cc1 (stereo not drawn),?,-6%,-35%,12µM*
O=C1C(Cl)=C(N2CCN(c3ccccc3[N+](=O)[O-])CC2)C(=O)c2ccccc21,?,?,?,8.3µM*
O=C(O)CC(=O)Nc1cc(Cl)ccc1O,nt,3%,9%,6%
O=C1c2ccccc2C(Nc2ccc(S(=O)(=O)N3CCOCC3)cc2)N1Cc1ccco1 (stereo not drawn),nt,-12%,1%,8.3µM*
O=C(Nc1ccncc1)c1cccc(S(=O)(=O)N2CCc3ccccc32)c1,10µM*,-15%,8.9µM*,?
Cc1c(CCO)c(=O)[nH]n1S(=O)(=O)c1ccc(F)cc1,5%,-2%,12%,44%
Cc1nn(-c2ccccn2)c2c1C(=O)CC(C)(C)C2Br (stereo not drawn),15µM*,3%,-25%,?
Cc1cc(C(=O)CSc2nnc(-c3ccc(F)cc3)o2)c(C)n1CC1CCCO1 (stereo not drawn),-6%,-4%,5%,13µM*
CSc1nnc(-c2ccncc2)n1/N=C/c1cn(-c2ccccc2)nc1-c1ccc(Cl)cc1,9.3µM*,-14%,?,0%
O=C(Nc1cccc(Cl)c1Cl)c1snnc1-c1ccccc1,-11%,10%,7%,95%
O=C(Nc1nc2cc(Cl)ccc2s1)C1CCCN(S(=O)(=O)c2cccc3cccnc23)C1 (stereo not drawn),nt,-8%,11µM*,12µM*
COc1ccc(CNC(=O)C2CC(C)=CCC2C(=O)O)cc1 (stereo not drawn),-2%,9%,9%,-6%
C=CCn1c(SCC(=O)NC2CCS(=O)(=O)C2)nnc1-c1ccncc1 (stereo not drawn),2.6µM*,12%,14%,27%
COc1ccc(/C=N/NC(=O)c2ccc(NC(=O)c3cccc([N+](=O)[O-])c3)cc2)c(OC)c1,?,5%,?,40%
C/C(=N\O)c1cccc(Br)c1,?,-3%,10%,-4%
Cc1ccc(S(=O)(=O)c2nnn3c2nc(N2CCOCC2)c2ccccc23)cc1C,?,-3%,10µM*,?
O=C(CSCc1cnn(-c2ccccc2)c1-n1cccc1)NCc1cccs1,nt,-3%,-30%,4.7µM*
CCOC(=O)C1=C(O)/C(=C/c2cn(CC(=O)N3CCCC3)c3ccccc23)SC1=Nc1ccccc1,4.7µM*,-3%,11µM*,3.3µM*
CCOC(=O)c1sc(NC(=O)CSc2nc3c(c(=O)n2-c2ccc(C)cc2)SCC3)c(C(=O)OCC)c1C,?,3%,-6%,12µM*
COCCCn1c(SCC(=O)N2CCc3ccccc32)nnc1-c1ccco1,-6%,-6%,2%,12µM*
Cn1c(=O)n(CC(=O)N2CCC3(CC2)OCCO3)c(=O)c2ccccc21,43%,-5%,-6%,1.7µM*
O=S(=O)(c1cccc2nsnc12)N1CCCC1,0%,3%,12%,44%
CCOP(=O)(OCC)c1nc(-c2ccc(C)cc2)oc1N1CCOCC1,nt,-5%,-16%,nt
COc1ccc(-c2c(C)nn3c(N4CCC(C(=O)NCCN(C)C)CC4)cc(C)nc23)cc1OC,10µM*,-6%,?,85%
CN(C)Cc1ccccc1OC(=O)N(C)C,nt,1%,-10%,8%
CN(Cc1cccc2cnccc12)C(=O)c1cc(COc2ccc(F)cc2F)on1,?,-8%,8.9µM*,3%

# High-throughput results (PubChem BioAssay)
